Rows were chosen to be rich in hits. Some 1.2% of all compounds tested hit in one or more screens of this group.
RGS16-Gao = regulators of human RGS16-Galphao interaction. O15492+P09471. bead-based flow cytometry RGS16-Galphao binding, fluorescence; actives lie on both sides. binding response (% of control), % at 10 µM. actives 0.38% (n = 220,000). AID 1441;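 note: Galphao activated by GDP with aluminum fluoride before binding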
GSH bead fluor = GSH bead compound fluorescence profile | GSH beads flow cytometry, compound fluorescence 488/530 nm; stronger effect = higher value | fluorescence (KMESF) at 10 µM | actives 0.25% (n = 190,000) | AID 1776; in the data active = fluorescence above about 89;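 note: glutathione beads carrying GST-tagged Bcl family fusion proteins plus one bare bead set; values are compound well signal with DMSO vehicle wells as background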
RGS7-Gao = modulates binding of RGS7 to human Galphao | P09471 | Multiplexed bead flow cytometry; actives lie on both sides | binding response (% of control), % at 10 µM | actives 0.35% (n = 220,000); in the data active = binding response below about 49% or above about 150%; inconclusive = no clear call, values can overlap the other calls; inactive = in between;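 note: fluorescent Galphao held in activated GDP-AlF4 state binding bead-coupled RGS7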
Target sequence (P09471 whole entry, looked up): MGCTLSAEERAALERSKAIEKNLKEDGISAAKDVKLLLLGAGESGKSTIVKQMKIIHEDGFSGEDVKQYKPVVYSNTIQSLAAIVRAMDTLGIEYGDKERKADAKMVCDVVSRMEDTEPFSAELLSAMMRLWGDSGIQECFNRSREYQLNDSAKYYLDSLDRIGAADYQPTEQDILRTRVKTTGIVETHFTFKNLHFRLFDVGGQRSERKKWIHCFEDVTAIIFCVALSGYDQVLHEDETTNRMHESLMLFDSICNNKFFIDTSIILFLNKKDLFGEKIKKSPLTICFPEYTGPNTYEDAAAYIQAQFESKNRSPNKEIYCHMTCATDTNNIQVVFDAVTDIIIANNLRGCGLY
RGS4-Gao reg = human RGS4-Galphao interaction regulation; binding response (% of control), % at 10 µM; AID 1415; Multiplexed bead flow cytometry, RGS4-Galphao binding; actives lie on both sides; actives 0.33% (n = 220,000); in the data active = binding response below about 49% or above about 150%; inactive = in between;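 note: fluorescent Galphao activated with aluminum fluoride binding bead-coupled RGS4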
RGS8-Gao = regulators of human RGS8-Galphao interaction; P09471; multiplexed bead flow cytometry, RGS8-Galphao binding; actives lie on both sides; AID 1423; response (percent of control binding), % at 10 µM; actives 0.34% (n = 220,000); in the data active = response below about 60% or above about 140%; inactive = in between;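 note: Galphao activated as the GDP aluminium fluoride complex binding bead-coupled RGS8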
Avidin fluor = avidin bead compound fluorescence profile; Avidin beads, compound fluorescence 488/530 nm, flow cytometry; stronger effect = higher value; actives 0.38% (n = 220,000); AID 1775; fluorescence (KMESF) at 10 µM; in the data active = fluorescence above about 47
RGS-Gao = RGS4-Galphao interaction regulator (human); shares compounds with RGS16-Gao; actives 99% (n = 1,600); multiplexed bead flow cytometry, RGS–Galpha-o binding; RGS4–Galpha-o binding response, % at 10 µM;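 note: fluorescently labeled Galpha-o bound to GDP with aluminium fluoride binding biotinylated RGS beads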
Avidin counter = interferes with biotinylated probe binding to avidin beads | AID 1783 | streptavidin beads, fluorescein-biotin binding, flow cytometry | 1,700 tested, under 10 active | inhibition, % at 10 µM | shares compounds with RGS16-Gao;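 active = inhibition above 50%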;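 note: median green fluorescence of gated singlet beads compared with DMSO control wells; 0% = DMSO wells and 100% = complete loss of bead fluorescence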
RGS8-Gao single = confirmation of regulators of human RGS8-Galphao interaction. actives 3% (n = 1,700). bead-based flow cytometry RGS8-Galphao binding, fluorescence; actives lie on both sides. shares compounds with RGS16-Gao. AID 1836. binding response (% of control), % at 10 µM; in the data active = binding response below about 72% or above about 130%; inactive = in between;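 note: Galphao activated as GDP AlF4 complex before binding bead RGS8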
RGS7-Gao single = confirmation of regulators of human RGS7-Galphao interaction; shares compounds with RGS16-Gao; bead-based flow cytometry RGS7-Galphao binding; actives lie on both sides; response (percent of control binding), % at 10 µM; actives 7.8% (n = 1,700); in the data active = response below about 75% or above about 130%; inactive = in between;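 note: fluorescent Galphao activated with GDP and aluminum fluoride binding bead-coupled RGS7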
RGS16-Gao single = RGS16-Galphao interaction regulation, single point confirmation. response (% of control binding), % at 10 µM. bead-based flow cytometry, RGS16-Galphao binding; actives lie on both sides. shares compounds with RGS16-Gao. actives 4% (n = 1,700). AID 1838; in the data active = response below about 74% or above about 130%; inactive = in between;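 note: Galphao activated as the GDP aluminium fluoride complex binding bead-coupled RGS16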
RGS4-Gao single = RGS4-Galphao interaction regulation, single point confirmation. shares compounds with RGS16-Gao. RGS4-Galphao binding, multiplexed bead flow cytometry; actives lie on both sides. binding response (% of control), % at 10 µM. actives 4% (n = 1,700); in the data active = binding response below about 74% or above about 130%; inactive = in between
RGS19-Gao single = RGS19-Galphao interaction regulation, single point confirmation; shares compounds with RGS16-Gao; bead-based flow cytometry RGS19-Galphao binding; actives lie on both sides; response (percent of control binding), % at 10 µM; actives 5% (n = 1,700); in the data active = response below about 50% or above about 160%; inactive = in between;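 note: 100% = no compound control and 0% = blank background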
The depositor's hits bear a star; ? = inconclusive; · = not tested or not shown; [ ] = another dose, or the depositor's remark. Unless noted, the rule behind the calls is not given here.

SMILES	RGS16-Gao	GSH bead fluor	RGS7-Gao	RGS4-Gao reg	RGS8-Gao	Avidin fluor	Avidin counter	RGS8-Gao single	RGS7-Gao single	RGS16-Gao single	RGS4-Gao single	RGS19-Gao single	others
CC(C)(C)c1ccc(-c2noc(C(=O)NN)n2)cc1	13.8*	·	?	82.8	69.4	4	-0.6	106.8	110.7	105.3	110.4	112.0	RGS-Gao=82.8*
COc1ccc(NS(=O)(=O)c2ccc(OCC(=O)N3CCOCC3)cc2)cc1	11.5*	26	15.7*	20.8*	13.0*	0	0.4	100.2	77.2	91.5	82.3	89.1
CC12CCC(C1)C(C)(C)C2OC(=O)c1ccccc1C(=O)O (centres undefined)	144.9	·	?	154.8*[activator]	128.4	5	-1.4	92.9	89.6	91.6	91.8	107.1
COC(=O)c1ccccc1NS(=O)(=O)c1ccc(NC(C)=O)cc1	137.3	14	151.4*[activator]	128.1	133.8	19	1.7	99.9	104.1	100.7	101.5	92.0	RGS-Gao=128.1*
O=[N+]([O-])c1ccc(/C=N/n2c(COc3ccccc3)n[nH]c2=S)cc1	103.4	6	104.2	101.9	102.6	17	·	·	·	·	·	·
Cc1ccc(C(=O)Nc2ccccc2NC(=O)c2ccc(C)o2)o1	-12.0	240*	65.0	54.8	59.8*	3	-2.0	100.7	97.8	100.2	100.4	118.4	RGS-Gao=54.8*
CC(=O)C1C(=O)c2c(cccc2[N+](=O)[O-])C1=Nc1ccc(S(N)(=O)=O)cc1 (centres undefined)	106.9	16	108.1	108.5	103.6	12	·	·	·	·	·	·
CC1CCN(c2c(NCC3CCC(C(=O)NCc4ccccc4Cl)CC3)c(=O)c2=O)CC1 (centres undefined)	102.1	12	103.8	103.0	101.8	7	·	·	·	·	·	·
O=C(Nc1ccc(Oc2ccc(NC(=O)Nc3ccccc3Cl)cc2)cc1)Nc1ccccc1Cl	106.9	·	?	107.3	103.5	3	·	·	·	·	·	·
COc1cc(OC)cc(C(=O)NCCC(=O)NCCc2ccc(OC)c(OC)c2)c1	60.5	10	94.7	96.1	89.1	9	·	·	·	·	·	·
Nc1cccnc1Sc1ccc([N+](=O)[O-])cn1	-29.9	8	5.8*	4.3*	5.6*	-2	-1.5	90.9	131.0*[activator]	93.9	105.3	95.3
Cc1ccccc1-c1ccc(=O)n(CC(=O)Nc2ccc(N3CCOCC3)cc2)n1	·	47	·	·	·	·	0.1	95.9	99.1	97.6	97.8	101.8
Cc1cc(C)c(C#N)c(SCCS(=O)(=O)c2ccc(C(C)(C)C)cc2)n1	·	30	·	·	·	·	3.0	100.4	96.9	98.0	97.1	92.5
O=C(C1CCC(CNc2nc(=S)[nH]c3ccccc23)CC1)N1CCN(c2ccc(F)cc2)CC1 (centres undefined)	109.8	54	101.8	108.9	103.9	11	·	·	·	·	·	·
CCc1cc2c(=O)[nH]c(Cc3ccc(OC)cc3)nc2s1	16.1*	9	87.2	88.5	76.4	8	1.6	100.3	105.1	102.3	102.7	92.9	RGS-Gao=88.5*

Source: PubChem
